# Assay results published in PubChem BioAssay (NCI).
# Compounds without any hit were thinned out: in the full panel of roughly 79,000, 15% have a hit. A number with no mark means an inactive call. Active and inactive are the calls of the source. No stated cut-off is given here; in the data, active means growth inhibition above about 70%; inactive means the rest.
# Columns and labels:
# [1] = NCI Yeast Anticancer Drug Screen. Data for the mec2-1 strain (AID 157); details: S. cerevisiae mec2-1 strain, active compounds read high
# Outline: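 mec2-1 yeast strain, carrying an alteration in DNA damage repair or cell cycle control, was exposed to compounds; growth inhibition was measured relative to vehicle-treated controls.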
# [2] = NCI Yeast Anticancer Drug Screen. Data for the rad14 strain (AID 159);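 further: 0% = growth of vehicle-treated control cultures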; details: S. cerevisiae rad14 strain growth inhibition, active compounds read high
# Outline: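 DNA repair-defective yeast, compound-exposed; % growth inhibition derived by comparison with vehicle-treated controls.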
# [3] = NCI Yeast Anticancer Drug Screen. Data for the sgs1 mgt1 strain (AID 161);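 further: 0% = growth of cultures given vehicle only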; details: S. cerevisiae sgs1 mgt1 strain, active compounds read high
# Outline: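 Percent growth inhibition was derived by comparing compound-exposed mutant yeast with vehicle-exposed cultures. The strain carries alterations in DNA damage repair.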
# [4] = NCI Yeast Anticancer Drug Screen. Data for the CLN2oe strain (AID 163);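 further: 0% = growth of vehicle-only control cultures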; details: S. cerevisiae CLN2oe strain, active compounds read high
# Outline: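 Yeast cells carrying a defined cell-cycle control alteration were exposed to test compounds. Growth inhibition was scored against vehicle-treated control cultures.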
# [5] = NCI Yeast Anticancer Drug Screen. Data for the cln2 rad14 strain (AID 165);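 further: 0% = growth equal to vehicle treated cultures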; details: S. cerevisiae cln2 rad14 strain, active compounds read high
# Outline: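 Yeast carrying cln2 and rad14 alterations (cell cycle control and DNA damage repair) were exposed to compounds. Growth inhibition was measured against vehicle-treated controls.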
# [6] = NCI Yeast Anticancer Drug Screen. Data for the bub3 strain (AID 167); details: S. cerevisiae bub3 mutant strain, active compounds read high
# Outline: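 In this screen, a yeast mutant lacking normal mitotic checkpoint function is challenged with compound. Relative growth versus vehicle gives the inhibition value.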
# [7] = NCI Yeast Anticancer Drug Screen. Data for the wt2 strain (AID 169);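 further: 0% = growth of vehicle-treated yeast cultures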; details: S. cerevisiae wt2 strain growth inhibition, active compounds read high
# Outline: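 Yeast cells were exposed to test compounds, and growth inhibition was measured relative to vehicle-treated controls.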
# [8] = NCI Yeast Anticancer Drug Screen. Data for the mlh1 strain (AID 171);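 further: 0% = growth of vehicle-treated control cultures of the same strain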; details: S. cerevisiae mlh1 strain growth inhibition, active compounds read high
# Outline: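 Yeast carrying a defined genetic alteration in DNA damage repair or cell cycle control were exposed to test compounds. Growth inhibition was measured relative to vehicle-treated controls.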
# [9] = NCI Yeast Anticancer Drug Screen. Data for the sgs1 strain (AID 173);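 further: 0% = growth of vehicle-only control cultures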; details: S. cerevisiae sgs1 mutant, active compounds read high
# Outline: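 Yeast mutant strains carrying defined defects in DNA damage repair or cell cycle control were exposed to test compounds. Growth inhibition was scored against vehicle-treated controls.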
# [10] = NCI Yeast Anticancer Drug Screen. Data for the mlh1 rad18 strain (AID 175); details: S. cerevisiae mlh1 rad18 strain growth inhibition, active compounds read high
# Outline: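 Growth inhibition of the yeast strain was measured after compound exposure and expressed relative to vehicle-treated controls. The strain carries defined defects in DNA damage repair.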
# [11] = NCI Yeast Anticancer Drug Screen. Data for the rad18 strain (AID 177); details: S. cerevisiae rad18 mutant growth inhibition, active compounds read high
# Outline: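 Yeast carrying a defined DNA damage repair alteration were exposed to compounds. Growth inhibition was expressed relative to vehicle-treated controls.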
# [12] = NCI Yeast Anticancer Drug Screen. Data for the rad52 strain (AID 147);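 further: 0% = growth of vehicle-treated control cultures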; details: S. cerevisiae rad52 mutant growth inhibition, active compounds read high
# Outline: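 Yeast strain carrying a DNA damage repair alteration was exposed to test compounds. Growth inhibition was measured relative to vehicle-treated controls.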
# [13] = NCI Yeast Anticancer Drug Screen. Data for the wt1 strain (AID 149);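 further: 0% = growth of vehicle-treated wt1 cultures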; details: S. cerevisiae wt1 strain (SPY 50644) growth inhibition, active compounds read high
# Outline: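 wt1 strain grown with compound or vehicle; inhibition taken from the growth difference.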
# [14] = NCI Yeast Anticancer Drug Screen. Data for the rad50EPP+ strain (AID 151);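 further: 0% = growth of vehicle-treated control cultures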; details: S. cerevisiae rad50 mutant strain, active compounds read high
# Outline: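 Yeast strain carrying rad50 alteration (rad50EPP+) exposed to compounds; growth inhibition measured relative to vehicle-treated controls.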
# [15] = NCI Yeast Anticancer Drug Screen. Data for the mgt1 strain (AID 153); details: S. cerevisiae mgt1 mutant growth inhibition, active compounds read high
# Outline: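 Yeast mgt1 strain (DNA repair/cell-cycle alteration panel) exposed to compounds; growth inhibition measured relative to vehicle-treated controls.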
# [16] = NCI Yeast Anticancer Drug Screen. Data for the rad50 strain (AID 155);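 further: 0% = growth of vehicle-only cultures of the same strain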; details: S. cerevisiae rad50 strain growth inhibition, active compounds read high
# Outline: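 DNA repair mutant yeast, compound exposure, growth read-out; inhibition is taken relative to vehicle.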
# [17] = at 5.0 µM (retest, dose inferred, filed as 0.5)
# [18] = at 50.0 µM (retest, dose inferred, filed as 5.0)
compound,measurement,setting,value
Cc1cc2c(cc1C)[n+]([O-])c(-c1nc3ccccc3s1)c(N)[n+]2[O-],growth inhibition,[1]; [17],23%
same,growth inhibition,[1]; at 11.0 µM,26%
same,growth inhibition,[1]; at 33.0 µM,37%
same,growth inhibition,[1]; [18],79% (active)
same,growth inhibition,[1]; at 50.0 µM,76% (active)
same,growth inhibition,[1]; at 100.0 µM,97% (active)
same,growth inhibition,[2]; at 1.2 µM,1%
same,growth inhibition,[2]; at 3.7 µM,14%
same,growth inhibition,[2]; at 11.0 µM,22%
same,growth inhibition,[2]; at 33.0 µM,29%
same,growth inhibition,[2]; at 100.0 µM,85% (active)
same,growth inhibition,[3]; [17],28%
same,growth inhibition,[3]; [18],89% (active)
same,growth inhibition,[3]; at 50.0 µM,80.6% (active)
same,growth inhibition,[4]; at 1.2 µM,-1%
same,growth inhibition,[4]; at 3.7 µM,5%
same,growth inhibition,[4]; at 11.0 µM,18%
same,growth inhibition,[4]; at 33.0 µM,10%
same,growth inhibition,[4]; at 100.0 µM,25%
same,growth inhibition,[5]; [17],2%
same,growth inhibition,[5]; [18],41%
same,growth inhibition,[5]; at 50.0 µM,81.5% (active)
same,growth inhibition,[6]; at 1.2 µM,11%
same,growth inhibition,[6]; at 3.7 µM,32%
same,growth inhibition,[6]; [17],47%
same,growth inhibition,[6]; at 11.0 µM,46%
same,growth inhibition,[6]; at 33.0 µM,53%
same,growth inhibition,[6]; [18],92% (active)
same,growth inhibition,[6]; at 50.0 µM,93.7% (active)
same,growth inhibition,[6]; at 100.0 µM,96% (active)
same,growth inhibition,[7]; at 1.2 µM,14%
same,growth inhibition,[7]; at 3.7 µM,18%
same,growth inhibition,[7]; at 11.0 µM,18%
same,growth inhibition,[7]; at 33.0 µM,21%
same,growth inhibition,[7]; at 100.0 µM,58%
same,growth inhibition,[8]; at 1.2 µM,6%
same,growth inhibition,[8]; at 3.7 µM,14%
same,growth inhibition,[8]; at 11.0 µM,17%
same,growth inhibition,[8]; at 33.0 µM,20%
same,growth inhibition,[8]; at 100.0 µM,55%
same,growth inhibition,[9]; at 1.2 µM,10%
same,growth inhibition,[9]; at 3.7 µM,21%
same,growth inhibition,[9]; at 11.0 µM,24%
same,growth inhibition,[9]; at 33.0 µM,39%
same,growth inhibition,[9]; at 100.0 µM,79% (active)
same,growth inhibition,[10]; [17],33%
same,growth inhibition,[10]; [18],90% (active)
same,growth inhibition,[10]; at 50.0 µM,94.9% (active)
same,growth inhibition,[11]; at 1.2 µM,4%
same,growth inhibition,[11]; at 3.7 µM,20%
same,growth inhibition,[11]; at 11.0 µM,36%
same,growth inhibition,[11]; at 33.0 µM,63%
same,growth inhibition,[11]; at 100.0 µM,91% (active)
CCC1(OC(=O)CN2CCN(CCO)CC2)C(=O)OCc2c1cc1n(c2=O)Cc2cc3ccccc3nc2-1 (stereo unspecified),growth inhibition,[12]; at 1.2 µM,35%
same,growth inhibition,[12]; at 3.7 µM,49%
same,growth inhibition,[12]; at 11.0 µM,70% (active)
same,growth inhibition,[12]; at 33.0 µM,89% (active)
same,growth inhibition,[12]; at 100.0 µM,93% (active)
same,growth inhibition,[13]; at 1.2 µM,9%
same,growth inhibition,[13]; at 3.7 µM,15%
same,growth inhibition,[13]; at 11.0 µM,24%
same,growth inhibition,[13]; at 33.0 µM,13%
same,growth inhibition,[13]; at 100.0 µM,7%
same,growth inhibition,[14]; at 1.2 µM,16%
same,growth inhibition,[14]; at 3.7 µM,17%
same,growth inhibition,[14]; at 11.0 µM,42%
same,growth inhibition,[14]; at 33.0 µM,60%
same,growth inhibition,[14]; at 100.0 µM,82% (active)
same,growth inhibition,[15]; at 1.2 µM,-18%
same,growth inhibition,[15]; at 3.7 µM,-20%
same,growth inhibition,[15]; at 11.0 µM,-19%
same,growth inhibition,[15]; at 33.0 µM,-23%
same,growth inhibition,[15]; at 100.0 µM,-45%
same,growth inhibition,[16]; at 1.2 µM,18%
same,growth inhibition,[16]; at 3.7 µM,57%
same,growth inhibition,[16]; [17],4%
same,growth inhibition,[16]; at 11.0 µM,74% (active)
same,growth inhibition,[16]; at 33.0 µM,88% (active)
same,growth inhibition,[16]; [18],83% (active)
same,growth inhibition,[16]; at 50.0 µM,17.9%
same,growth inhibition,[16]; at 100.0 µM,92% (active)
same,growth inhibition,[1]; at 1.2 µM,-23%
same,growth inhibition,[1]; at 3.7 µM,-19%
same,growth inhibition,[1]; [17],4%
same,growth inhibition,[1]; at 11.0 µM,-12%
same,growth inhibition,[1]; at 33.0 µM,-21%
same,growth inhibition,[1]; [18],-2%
same,growth inhibition,[1]; at 50.0 µM,20.1%
same,growth inhibition,[1]; at 100.0 µM,29%
same,growth inhibition,[2]; at 1.2 µM,-13%
same,growth inhibition,[2]; at 3.7 µM,-4%
same,growth inhibition,[2]; at 11.0 µM,-25%
same,growth inhibition,[2]; at 33.0 µM,-14%
same,growth inhibition,[2]; at 100.0 µM,-20%
same,growth inhibition,[3]; [17],-8%
same,growth inhibition,[3]; [18],-10%
same,growth inhibition,[3]; at 50.0 µM,3.05%
same,growth inhibition,[4]; at 1.2 µM,3%
same,growth inhibition,[4]; at 3.7 µM,5%
same,growth inhibition,[4]; at 11.0 µM,2%
same,growth inhibition,[4]; at 33.0 µM,-23%
same,growth inhibition,[4]; at 100.0 µM,-3%
same,growth inhibition,[5]; [17],20%
same,growth inhibition,[5]; [18],17%
same,growth inhibition,[5]; at 50.0 µM,8.9%
same,growth inhibition,[6]; at 1.2 µM,-4%
same,growth inhibition,[6]; at 3.7 µM,1%
same,growth inhibition,[6]; [17],0%
same,growth inhibition,[6]; at 11.0 µM,-10%
same,growth inhibition,[6]; at 33.0 µM,-14%
same,growth inhibition,[6]; [18],3%
same,growth inhibition,[6]; at 50.0 µM,-21.4%
same,growth inhibition,[6]; at 100.0 µM,-30%
same,growth inhibition,[7]; at 1.2 µM,11%
same,growth inhibition,[7]; at 3.7 µM,9%
same,growth inhibition,[7]; at 11.0 µM,14%
same,growth inhibition,[7]; at 33.0 µM,5%
same,growth inhibition,[7]; at 100.0 µM,-4%
same,growth inhibition,[8]; at 1.2 µM,1%
same,growth inhibition,[8]; at 3.7 µM,-5%
same,growth inhibition,[8]; at 11.0 µM,-12%
same,growth inhibition,[8]; at 33.0 µM,-20%
same,growth inhibition,[8]; at 100.0 µM,-13%
same,growth inhibition,[9]; at 1.2 µM,30%
same,growth inhibition,[9]; at 3.7 µM,21%
same,growth inhibition,[9]; at 11.0 µM,26%
same,growth inhibition,[9]; at 33.0 µM,21%
same,growth inhibition,[9]; at 100.0 µM,24%
same,growth inhibition,[10]; [17],-8%
same,growth inhibition,[10]; [18],-1%
same,growth inhibition,[10]; at 50.0 µM,78.3% (active)
same,growth inhibition,[11]; at 1.2 µM,9%
same,growth inhibition,[11]; at 3.7 µM,19%
same,growth inhibition,[11]; at 11.0 µM,6%
same,growth inhibition,[11]; at 33.0 µM,6%
same,growth inhibition,[11]; at 100.0 µM,1%
